Data as given in article PMC5700166.

Biological target: T1, GST-Nv-NF-kB (Ser allele) (Nematostella vectensis, UniProt A7UNT2 2-411)
T1 sequence: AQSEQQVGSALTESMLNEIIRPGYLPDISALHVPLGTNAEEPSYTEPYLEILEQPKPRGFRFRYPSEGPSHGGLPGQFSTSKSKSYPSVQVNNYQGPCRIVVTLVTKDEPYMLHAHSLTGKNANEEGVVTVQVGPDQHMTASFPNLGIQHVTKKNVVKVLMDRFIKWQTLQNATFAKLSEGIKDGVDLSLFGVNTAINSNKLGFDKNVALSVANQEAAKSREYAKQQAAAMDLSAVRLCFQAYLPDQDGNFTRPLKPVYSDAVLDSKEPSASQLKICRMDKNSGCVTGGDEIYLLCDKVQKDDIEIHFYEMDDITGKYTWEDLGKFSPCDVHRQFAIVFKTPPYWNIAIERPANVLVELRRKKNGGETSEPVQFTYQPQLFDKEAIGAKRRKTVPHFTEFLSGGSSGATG
Assay: protein-binding microarray (PBM); PBM: ~300 nM protein, 6 mM HEPES pH 7.8, 80 mM KCl, 0.5 mM EDTA, 0.5 mM EGTA, 6% glycerol, 35 ng/ul poly-dIdC, 1% milk, 1 h, room temperature; Ap Aiptasia and Nv Nematostella (sea anemones) / Co Capsaspora / Aq Amphimedon (sponge) / Dm Drosophila / Hu human; RHD is the Rel homology domain; high values mean tight binding
Conditions: dsDNA, one strand shown

Sequence | binding signal
CCGATTAACATCAGAAGTCCCCCTGATGTTAATCGGGTCTTGATTCGCTTGACGCTGCTG | 6.47 z-score
CCGATTAACATCAACTATCCCCCTGATGTTAATCGGGTCTTGATTCGCTTGACGCTGCTG | 5.03 z-score
CCGATTAACATCAAGGGAATTCCTGATGTTAATCGGGTCTTGATTCGCTTGACGCTGCTG | 6.53 z-score
CCGATTAACATCAGGAACCCCCCTGATGTTAATCGGGTCTTGATTCGCTTGACGCTGCTG | 5.44 z-score
CCGATTAACATCAGGGAGTTTACTGATGTTAATCGGGTCTTGATTCGCTTGACGCTGCTG | 3.63 z-score
CCGATTAACATCAGGGGGTTAAATGATGTTAATCGGGTCTTGATTCGCTTGACGCTGCTG | 4.45 z-score
CCGATTAACATCAATATCCCCCCTGATGTTAATCGGGTCTTGATTCGCTTGACGCTGCTG | 6.44 z-score
CCGATTAACATCAGGACTGCCCCTGATGTTAATCGGGTCTTGATTCGCTTGACGCTGCTG | 1.72 z-score
CCGATTAACATCAGAGTATCCCCTGATGTTAATCGGGTCTTGATTCGCTTGACGCTGCTG | 5.44 z-score
CCGATTAACATCAGAAACTTCCCTGATGTTAATCGGGTCTTGATTCGCTTGACGCTGCTG | 4.61 z-score
CCGATTAACATCAAATAAGCCCCTGATGTTAATCGGGTCTTGATTCGCTTGACGCTGCTG | 4 z-score
CCGATTAACATCAATCCCCCCCCTGATGTTAATCGGGTCTTGATTCGCTTGACGCTGCTG | 6.45 z-score
CCGATTAACATCAAGGAATTCCCTGATGTTAATCGGGTCTTGATTCGCTTGACGCTGCTG | 6.37 z-score
CCGATTAACATCAGGGGGAGTCATGATGTTAATCGGGTCTTGATTCGCTTGACGCTGCTG | 5.02 z-score
CCGATTAACATCACAAATACCCCTGATGTTAATCGGGTCTTGATTCGCTTGACGCTGCTG | 4.74 z-score
CCGATTAACATCACCCCCCCCCCTGATGTTAATCGGGTCTTGATTCGCTTGACGCTGCTG | 5.24 z-score
CCGATTAACATCAGGGGCTTACCTGATGTTAATCGGGTCTTGATTCGCTTGACGCTGCTG | 3.61 z-score
CCGATTAACATCAAAAGCCCCCTTGATGTTAATCGGGTCTTGATTCGCTTGACGCTGCTG | 5.65 z-score
CCGATTAACATCAAATTCCCTTATGATGTTAATCGGGTCTTGATTCGCTTGACGCTGCTG | 6.07 z-score
CCGATTAACATCATCCCCCCCCATGATGTTAATCGGGTCTTGATTCGCTTGACGCTGCTG | 4 z-score

Sequence | binding signal
CCGATTAACATCAGAAAAACACCTGATGTTAATCGGGTCTTGATTCGCTTGACGCTGCTG | 4.39 z-score
CCGATTAACATCAGGGGGTTGCATGATGTTAATCGGGTCTTGATTCGCTTGACGCTGCTG | 4.66 z-score
CCGATTAACATCATCTCCCCCCATGATGTTAATCGGGTCTTGATTCGCTTGACGCTGCTG | 3.69 z-score
CCGATTAACATCACGGGAATGCCTGATGTTAATCGGGTCTTGATTCGCTTGACGCTGCTG | 1.33 z-score
CCGATTAACATCACTCCCCCCCCTGATGTTAATCGGGTCTTGATTCGCTTGACGCTGCTG | 4.8 z-score
CCGATTAACATCAGGGGGAGTACTGATGTTAATCGGGTCTTGATTCGCTTGACGCTGCTG | 5.81 z-score
CCGATTAACATCAAGAGTCCCCCTGATGTTAATCGGGTCTTGATTCGCTTGACGCTGCTG | 5.78 z-score
CCGATTAACATCAGGATGTCCCCTGATGTTAATCGGGTCTTGATTCGCTTGACGCTGCTG | 4.5 z-score
CCGATTAACATCACATATCCCCCTGATGTTAATCGGGTCTTGATTCGCTTGACGCTGCTG | 6.2 z-score
CCGATTAACATCACAGAAACCCCTGATGTTAATCGGGTCTTGATTCGCTTGACGCTGCTG | 4.97 z-score
CCGATTAACATCAGGGGGAGCACTGATGTTAATCGGGTCTTGATTCGCTTGACGCTGCTG | 4.71 z-score
CCGATTAACATCAGGGGACTTCATGATGTTAATCGGGTCTTGATTCGCTTGACGCTGCTG | 6.12 z-score
CCGATTAACATCAGGAGATCCCCTGATGTTAATCGGGTCTTGATTCGCTTGACGCTGCTG | 6.55 z-score
CCGATTAACATCAAATACCCCCCTGATGTTAATCGGGTCTTGATTCGCTTGACGCTGCTG | 6.55 z-score
CCGATTAACATCAACACTCCCCCTGATGTTAATCGGGTCTTGATTCGCTTGACGCTGCTG | 5.61 z-score
CCGATTAACATCACAGAGTCCCCTGATGTTAATCGGGTCTTGATTCGCTTGACGCTGCTG | 6.04 z-score
CCGATTAACATCAAACTCCCCCGTGATGTTAATCGGGTCTTGATTCGCTTGACGCTGCTG | 6.52 z-score
CCGATTAACATCAAACCACCCCCTGATGTTAATCGGGTCTTGATTCGCTTGACGCTGCTG | 3.66 z-score
CCGATTAACATCAGGGCACCCCCTGATGTTAATCGGGTCTTGATTCGCTTGACGCTGCTG | 3.83 z-score
CCGATTAACATCAGCTCCCCCCCTGATGTTAATCGGGTCTTGATTCGCTTGACGCTGCTG | 3.44 z-score
